Source: PubChem
This is a sample that favours compounds with a hit; in the whole collection about 6.9% have one here.
HP1b chromo inh: HTS for Inhibitors of HP1-beta Chromodomain Interactions with Methylated Histone Tails | Chromobox protein homolog 1 (Homo sapiens), P83916 | AlphaScreen HP1-beta / biotin-H3K9me3 peptide binding | Potency, µM (top dose mostly 114 µM), without a hit: at the top dose activity change, negative = inhibition, hits mostly inhibitors | 390,000 tested, 0.56% active | AID 540317, 2011; note: nearly all actives have a fitted effect of over 70% in size
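Compound inhibition of the preformed complex between 50 nM HP1-beta and 50 nM biotinylated H3K9me3 peptide was read by AlphaScreen. Buffer was PBS pH 7.4 with 0.01% Tween-20. Incubations ran 30 min at room temperature, with 10 ug/mL donor/acceptor beads.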
VDR inhibitor: Inhibitors of the vitamin D receptor (VDR): qHTS; VDR-SRC2-3 peptide fluorescence polarization, 2 h; Potency, µM, for the others: max response, negative = inhibition, most hits filed as inhibitors; Vitamin D3 receptor (Homo sapiens), P11473; 400,000 tested, 0.93% active; note: % is set by controls: 0 for no effect and ±100 for the full control effect
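Reagent solutions, kept cold and dark, are dispensed first; compounds are then pinned in at 23 nl, plates briefly spun, and incubated 2 h at ambient temperature. Inhibition of VDR–SRC2-3 peptide binding is read by fluorescence polarization.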
L3MBTL1 inh: qHTS Assay for the Inhibitors of L3MBTL1; Lethal(3)malignant brain tumor-like protein 1 (Homo sapiens), Q9Y468; AlphaScreen L3MBTL1–H3K9me1 peptide binding; Potency, µM (doses to about 57.1 µM), for inactives: at the highest dose activity, negative = inhibition, actives largely listed as inhibitors; 230,000 tested, 0.66% active; AID 485360, 2010; note: % is set by controls: 0 for no effect and ±100 for the full control effect; nearly all actives have a fitted effect of over 60% in size
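First, the protein-peptide complex forms for 30 min at room temperature (L3MBTL1 50 nM, biotinylated H3K9me1 peptide 75 nM). Next, compounds are pin-transferred and incubated 30 min. Finally, AlphaScreen beads are added and read after 30 min.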
JMJD2A Tudor: qHTS Assay for Inhibitors of JMJD2A-Tudor Domain; AlphaScreen JMJD2A-Tudor / H3K4me3 peptide binding; Potency, µM (series often up to 114 µM), inactives show top-dose activity change, negative = inhibition, actives largely listed as inhibitors; Lysine-specific demethylase 4A (Homo sapiens), O75164; 390,000 tested, 4.4% active; note: % is set by controls: 0 for no effect and ±100 for the full control effect; nearly all actives have a fitted effect of over 50% in size
BAZ2B block: qHTS Assay for Inhibitors of BAZ2B. AlphaScreen BAZ2B-H3K14Ac peptide displacement. Potency, µM (doses to about 114 µM), without a hit: at the highest dose activity change, negative = inhibition, actives largely listed as inhibitors. Bromodomain adjacent to zinc finger domain protein 2B (Homo sapiens), Q9UIF8. 360,000 tested, 4.4% active; note: % is set by controls: 0 for no effect and ±100 for the full control effect; nearly all actives have a fitted effect of over 60% in size
Target sequence (Q9UIF8 whole entry, looked up, the tested form may be a part): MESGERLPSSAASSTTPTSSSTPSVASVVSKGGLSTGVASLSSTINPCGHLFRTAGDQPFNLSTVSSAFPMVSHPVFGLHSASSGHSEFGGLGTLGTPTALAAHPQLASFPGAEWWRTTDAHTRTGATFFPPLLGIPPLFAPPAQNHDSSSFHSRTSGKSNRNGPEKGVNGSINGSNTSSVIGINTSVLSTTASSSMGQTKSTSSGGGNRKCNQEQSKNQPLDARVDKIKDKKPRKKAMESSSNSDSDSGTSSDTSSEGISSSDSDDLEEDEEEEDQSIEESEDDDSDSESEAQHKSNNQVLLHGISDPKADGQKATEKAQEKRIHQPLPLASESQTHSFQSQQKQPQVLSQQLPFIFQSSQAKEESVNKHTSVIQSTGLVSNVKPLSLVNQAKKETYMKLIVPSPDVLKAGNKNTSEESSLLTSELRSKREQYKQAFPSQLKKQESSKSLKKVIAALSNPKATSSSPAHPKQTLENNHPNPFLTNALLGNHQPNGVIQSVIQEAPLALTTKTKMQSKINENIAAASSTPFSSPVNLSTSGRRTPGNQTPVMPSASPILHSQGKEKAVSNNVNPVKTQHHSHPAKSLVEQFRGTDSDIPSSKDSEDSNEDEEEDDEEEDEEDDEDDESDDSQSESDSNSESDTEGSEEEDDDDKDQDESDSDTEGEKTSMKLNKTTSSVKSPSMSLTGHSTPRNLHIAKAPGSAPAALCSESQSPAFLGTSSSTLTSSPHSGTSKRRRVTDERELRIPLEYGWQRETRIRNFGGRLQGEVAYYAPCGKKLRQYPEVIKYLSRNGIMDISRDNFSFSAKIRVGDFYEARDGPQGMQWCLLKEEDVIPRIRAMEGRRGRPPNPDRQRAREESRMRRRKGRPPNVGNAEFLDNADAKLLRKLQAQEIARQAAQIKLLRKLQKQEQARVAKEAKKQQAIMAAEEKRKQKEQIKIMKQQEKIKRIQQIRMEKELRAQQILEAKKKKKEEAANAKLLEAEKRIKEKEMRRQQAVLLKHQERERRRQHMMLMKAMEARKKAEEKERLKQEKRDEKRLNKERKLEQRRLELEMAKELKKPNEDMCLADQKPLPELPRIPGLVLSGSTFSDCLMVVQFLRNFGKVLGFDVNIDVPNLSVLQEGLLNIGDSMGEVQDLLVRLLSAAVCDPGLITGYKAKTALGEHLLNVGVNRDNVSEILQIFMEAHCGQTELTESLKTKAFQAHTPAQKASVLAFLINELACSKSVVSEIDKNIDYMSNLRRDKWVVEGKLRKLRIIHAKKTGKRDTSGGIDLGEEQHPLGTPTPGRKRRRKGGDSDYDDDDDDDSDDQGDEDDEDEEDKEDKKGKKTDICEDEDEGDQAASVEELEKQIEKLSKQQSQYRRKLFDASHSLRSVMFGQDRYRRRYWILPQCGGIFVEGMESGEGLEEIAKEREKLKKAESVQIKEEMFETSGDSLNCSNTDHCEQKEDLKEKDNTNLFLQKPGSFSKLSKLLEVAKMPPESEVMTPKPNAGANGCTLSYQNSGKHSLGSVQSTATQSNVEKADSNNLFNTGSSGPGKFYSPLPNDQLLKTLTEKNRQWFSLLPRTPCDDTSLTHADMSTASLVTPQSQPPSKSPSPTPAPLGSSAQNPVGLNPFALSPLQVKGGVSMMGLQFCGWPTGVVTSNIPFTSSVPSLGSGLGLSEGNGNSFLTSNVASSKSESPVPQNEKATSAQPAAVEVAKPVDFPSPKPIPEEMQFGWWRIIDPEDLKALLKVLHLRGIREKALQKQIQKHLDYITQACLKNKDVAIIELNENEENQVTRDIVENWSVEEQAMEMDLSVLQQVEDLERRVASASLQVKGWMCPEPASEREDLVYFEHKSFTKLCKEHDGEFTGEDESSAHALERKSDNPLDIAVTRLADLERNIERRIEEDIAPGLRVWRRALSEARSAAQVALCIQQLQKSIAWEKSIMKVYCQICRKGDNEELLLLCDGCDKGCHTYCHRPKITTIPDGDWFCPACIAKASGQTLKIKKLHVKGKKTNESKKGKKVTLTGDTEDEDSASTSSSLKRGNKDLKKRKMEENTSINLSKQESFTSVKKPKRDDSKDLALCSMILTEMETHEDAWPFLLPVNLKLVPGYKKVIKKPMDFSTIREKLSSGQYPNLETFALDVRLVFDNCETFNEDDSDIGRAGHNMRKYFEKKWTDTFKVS
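BAZ2B (50 nM) with biotin-H3(5-23)K14Ac peptide (50 nM) in PBS pH 7.4, 0.01% Tween-20, preformed 30 min, then compound 30 min at room temperature; top concentration 110uM. AlphaScreen streptavidin donor/nickel chelate acceptor beads (10 ug/mL final), 20 min dark, signal read.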
PLK1 PBD block: qHTS for Inhibitors of PLK1-PDB (polo-like kinase 1 - polo-box domain): Primary Screen; Plk1 PBD binding of FITC phosphopeptide, fluorescence polarization; Potency, µM, inactives show max response, negative = inhibition, most hits filed as inhibitors; 360,000 tested, 2.8% active; AID 720504, 2013; note: series mostly up to about 57 µM; % is set by controls: 0 for no effect and ±100 for the full control effect; nearly all actives have a fitted effect of over 65% in size
* hit, by the source's call; ? = inconclusive; / = no result shown; ! = repeats disagree; [ ] = another dose, or the depositor's remark. Calls come from the whole dose curve; as a rule, active = well fitted curve in the direction sought with a large enough effect; inconclusive = small, poorly fitted or top-dose-only effect, or another doubt; inactive = no such curve, though single readings can be large; an effect the other way counts as inactive or inconclusive. Potency is the fitted concentration of half-maximal effect.

SMILES	HP1b chromo inh	VDR inhibitor	L3MBTL1 inh	JMJD2A Tudor	BAZ2B block	PLK1 PBD block
CC1(c2ccc([N+](=O)[O-])cc2)NC(=O)N(CC(=O)Nc2ccc(N3CCCCC3)cc2)C1=O (stereo not drawn)	?	-23.3%	-24.6%	?	35.5µM*	-7.2%
CCCN(C(=O)Cn1ncc2c1-c1ccccc1OC2)c1cccc(C)c1	23.8%	-3.5%	/	-5.1%	-1.5%	/
COc1ccc(C(C)C)cc1S(=O)(=O)NCCc1c(C)[nH]c2ccc(C)cc12	9.6%	4.6%	/	50.1µM*	?	/
CC(C)CC(=O)NC(c1cccs1)c1ccc2cccnc2c1O (stereo not drawn)	27.0%	14.6%	8.0%	50.1µM*	-0.5%	-0.6%
CCCCN1C(=O)N(C)C2NC(=O)NC21 (stereo not drawn)	27.2%	-19.9%	/	-7.3%	-22.6%	-6.8%
Cc1cc(C)cc(-n2c(C)cc(C(=S)N3CCOCC3)c2C)c1	?	-22.4%	-21.1%	56.2µM*	44.7µM*	18.9µM*
CCOc1cc2c(cc1OC)C(c1cccc([N+](=O)[O-])c1)NCC2 (stereo not drawn)	-6.0%	?	0.1%	?	?	4.74µM*
O=[N+]([O-])c1cc(S(=O)(=O)Nc2ccccc2)ccc1N1CCN(c2ccccc2)CC1	?	0.3%	?	10µM*	39.8µM*	-8.4%
COCCCN1C(=O)C(=O)/C(=C(/O)c2ccc(OC(C)C)cc2)C1c1ccc(O)c(OC)c1 (stereo not drawn)	-7.4%	-5.1%	1.5%	50.1µM*	6.9%	-5.8%
COc1cc(C(=S)N(C)C)ccc1O	?	-12.3%	2.2%	-18.5%[11.4 µM]	-1.9%	9.47µM*
COc1ccc(N2CCN(C(=O)c3oc4ccccc4c3NC(=O)Cc3cccc(OC)c3)CC2)cc1	-21.1%	-20.8%	/	15.8µM*	?	-2.8%
CSc1ccccc1NC(=S)N/N=C/c1cccn1Cc1ccc(F)cc1	-14.8%	13.5%	/	35.5µM*	28.2µM*	0.3%
CC(C)c1ccc(Nc2c(-c3ccccn3)nc3ccccn23)cc1	?	-6.0%	/	31.6µM*	22.4µM*	/
Cc1cc2ccccn2c1C(=O)c1ccc([N+](=O)[O-])cc1[N+](=O)[O-]	39.8µM*	-1.1%	/	20µM*	25.1µM*	-11.6%
O=C(CSC1=NS(=O)(=O)c2cc(F)ccc2N1)NCc1ccccc1Cl	25.4%	0.2%	-5.8%	2.8%	10.3%	-5.6%
O=C(O)c1ccc(NNC(=S)Nc2cc(C(F)(F)F)ccc2Cl)cc1	-6.4%	22.4µM*	/	-32.9%	?	21.2µM*
Cc1cccc(NC(=O)CNC(=O)COc2cc(F)ccc2[N+](=O)[O-])c1C	?	?	-2.4%	?	-2.8%	15µM*
Cc1c(C=O)c(Cl)n(C)c(=O)c1C#N	11.7%	5.9%	-26.7%	79.4µM*	56.2µM*	?
COc1ccc(C(=O)CSc2nnc(-c3cccs3)n2-c2ccccc2)cc1	17.1%	2.2%	/	-33.6%	1.2%	-14.6%
COc1ccc(CN2CCN(C(=O)CC(C)C)CC2)cc1Br	27.3%	1.3%	4.8%	79.4µM*	?	-0.3%
COc1cc(-c2nc3ccccn3c2/N=C/c2cc(OC)c(OC)c(OC)c2)ccc1O	-59.2%	-7.3%	/	44.7µM*	/	-7.2%
O=c1[nH]c2ccc(S(=O)(=O)Nc3ccc(Cl)cc3)cc2o1	56.5%	11.0%	/	-7.6%	-9.7%	0.7%
COc1ccc(-c2nc(CN3CCN(Cc4ccccc4)CC3)c(C)o2)cc1	1.0%	20.2%	-7.4%	-33.2%	?	-1.4%
CN(C(=O)COC(=O)c1cccnc1Cl)C1CCCCC1	22.9%	-12.9%	3.9%	-2.1%	/	5.6%
CC(=O)Nc1ccc(N=C(C2=C(O)c3ccccc3C2=O)c2ccccc2)cc1	?	2.8%	-21.6%	56.2µM*	39.8µM*	?
SMILES	HP1b chromo inh	VDR inhibitor	L3MBTL1 inh	JMJD2A Tudor	BAZ2B block	PLK1 PBD block
O=C(CNCCc1ccc(F)cc1)Nc1cc(F)ccc1F	-5.9%	15.7%	/	28.2µM*	20µM*	-4.8%
Cc1cn2c(=O)cc(COC(=O)COc3ccc(C)c(C)c3)nc2s1	70.4%	16.3%	/	-3.3%	-3.1%	/
O=c1ccc(NS(=O)(=O)c2ccccc2Cl)cn1Cc1ccc(Cl)c(Cl)c1	17.2%	15.8µM*	-8.0%	-24.7%	56.2µM*	-5.8%
O=C(O)c1ccc(S(=O)(=O)NCc2cccnc2)cc1	18.7%	-9.0%	/	5.8%	-15.7%	2.0%
COc1ccccc1N1CCN(c2nc(C)nc3c2oc2ccccc23)CC1	4.9%	15.9%	-8.4%	44.7µM*	50.1µM*	1.5%
CCOC(=O)c1c(-c2ccc(C)cc2)csc1NC(=O)c1cc(-c2ccc(Cl)cc2)on1	24.0%	0.8%	/	-9.9%	-2.5%	/
CC1CC(=O)C2=C(C1)Nc1nc3ccccc3n1C2c1cccnc1 (stereo not drawn)	24.1%	-16.9%	2.5%	-13.7%	-5.0%	-13.6%
CS(=O)(=O)N(CC(=O)NCCSCc1ccccc1)c1cc(C(F)(F)F)ccc1Cl	52.0%	-19.0%	/	-19.0%	-1.3%	/
CC(=O)c1cc(O)c2ccccc2c1O	?	31.6µM*	-27.3%	56.2µM*	44.7µM*	5.32µM*
CCC(C)NC(=O)CN(c1cc(Cl)cc(Cl)c1)S(C)(=O)=O (stereo not drawn)	51.0%	6.5%	-1.7%	-3.4%	6.7%	3.1%
Cc1cc(C)cc(NC(=O)c2cc(S(=O)(=O)N3CCCC3)ccc2F)c1	24.8%	2.5%	/	-0.3%	4.3%	/
CN(C)c1ccc(C(CNC(=O)c2ccc(C#N)cc2)c2c[nH]c3ccccc23)cc1 (stereo not drawn)	?	7.5%	?	39.8µM*	20µM*	4.3%
C[C@@H]1Cc2c(O)c(O)cc(O)c2C(=O)O1	?	8.7%	/	56.2µM*	?	-17.5%
CCOc1ccccc1NC(=O)CCS(=O)(=O)c1ccc2c(c1)CCN2C(C)=O	-2.7%	-5.1%	/	?	-19.5%	21.2µM*
C[C@H](CO)N1C[C@H](C)[C@@H](CN(C)CC2CCCCC2)Oc2c(NC(=O)Cc3ccccc3)cccc2C1=O	-4.4%	?	-7.5%	56.2µM*	/	18.9µM*
COc1cccc(-c2noc(Cn3nc(C)c([N+](=O)[O-])c3C)n2)c1	-11.9%	-27.7%	-6.0%	-11.6%	-0.1%	18.9µM*
CCOC(=O)C1CCN(C(=O)Cn2nc(C)n3c(cc4cc(F)ccc43)c2=O)CC1	25.5%	12.1%	/	-0.3%	-38.6%	1.4%
CCCC(CCC)C(=O)Nc1nnc2n1CCS2	4.9%[57 µM]	-6.0%	/	?	-6.9%	/
